# Shown are actives, neighbours in structure and some others; about 3.5% of the full set was active somewhere.
# FBW7 act: activators of human E3 ligase FBW7; Q969H0; AlphaScreen FBW7–phospho-cyclin E peptide binding, activator screen; normalized activity (activation), % at 26.1 µM; actives 0.13% (n = 650,000); AID 1259310; in the data active means normalized activity above about 1.9%;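 further: purified mutant Fbw7 with reduced substrate affinity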
# Target sequence (Q969H0 whole entry, looked up): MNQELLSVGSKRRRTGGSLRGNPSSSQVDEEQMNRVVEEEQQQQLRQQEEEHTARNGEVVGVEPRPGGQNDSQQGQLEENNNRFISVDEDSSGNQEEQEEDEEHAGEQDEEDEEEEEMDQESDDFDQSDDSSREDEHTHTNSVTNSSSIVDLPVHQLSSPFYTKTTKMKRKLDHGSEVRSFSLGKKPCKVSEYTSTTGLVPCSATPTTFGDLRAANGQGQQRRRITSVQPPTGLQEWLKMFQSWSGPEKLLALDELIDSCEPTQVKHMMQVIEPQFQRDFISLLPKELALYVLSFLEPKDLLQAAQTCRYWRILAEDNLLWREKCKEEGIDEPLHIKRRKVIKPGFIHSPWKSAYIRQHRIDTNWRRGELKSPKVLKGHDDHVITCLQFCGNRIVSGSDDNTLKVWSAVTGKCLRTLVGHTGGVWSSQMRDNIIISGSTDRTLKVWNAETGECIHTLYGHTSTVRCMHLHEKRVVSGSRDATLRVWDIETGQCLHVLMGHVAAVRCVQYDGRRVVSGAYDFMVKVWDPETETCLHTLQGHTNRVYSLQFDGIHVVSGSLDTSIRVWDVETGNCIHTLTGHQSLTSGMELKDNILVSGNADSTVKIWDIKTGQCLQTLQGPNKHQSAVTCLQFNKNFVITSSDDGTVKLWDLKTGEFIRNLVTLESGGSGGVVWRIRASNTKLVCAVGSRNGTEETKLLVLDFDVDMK
# MITF inh: inhibitors of human MITF; O75030; actives 0.91% (n = 650,000); inhibition, % at 2.6 µM; AlphaScreen MITF homodimerization, bead proximity signal; in the data active means inhibition above about 50%;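 further: 0% = vehicle wells with protein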
# TEAD-YAP inh: TEAD-YAP interaction inhibition; HEK-TIYL cells, TEAD-Gal4/YAP UAS-luciferase luminescence; inhibition, % at 9.12 µM; actives 1.4% (n = 640,000); in the data active means inhibition above about 32%;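 further: 0% = median of test compound wells and 100% = reference inhibitor wells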
# GPR151 ag: human GPR151 activation; PathHunter beta-arrestin GPR151 cells, luminescence; activation, % at 11.2 µM; actives 1% (n = 650,000); in the data active means activation above about 4.9%;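 further: 0% = median of compound wells and 100% = cells with positive control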
# Numbers without * were called inactive.
SMILES,FBW7 act,MITF inh,TEAD-YAP inh,GPR151 ag
COc1ccccc1N/C=C/C(=O)c1ccccc1,0,5,46*,-1
COc1ccc(C(=O)NC(c2ccc(C)cc2)c2cc(Cl)c3cccnc3c2O)cc1 (configuration not stated),0,15,10,1
COc1cc(C(=O)Nc2cc(C(=O)NCc3ccco3)ccc2N2CC3CC(C2)c2cccc(=O)n2C3)cc(OC)c1OC (configuration not stated),0,-2,0,0
O=C(NCc1ccccc1)C(=O)NNC(=O)C12CC3CC(CC(C3)C1)C2,0,0,-7,0
COc1cccc(CC(=O)N2CCC3(CC2)OCc2ccccc2O3)c1OC,0,8,5,0
CCOC(=O)C(C)Oc1ccc2cc(-c3ccccc3)c(=O)oc2c1 (configuration not stated),2.3*,-4,18,-4
CCCCN1/C(=C/c2ccc3ccccc3[n+]2CC)Sc2cc(NC(C)=O)ccc21,0,18,16,0
Oc1ccc(-c2csc(NCc3ccccc3)n2)cc1O,0,26,-82,0
Oc1ccc(/C=N/Nc2ccc(Cl)nn2)c(O)c1O,-1,103*,5,-1
COc1cccc(C(=O)N2CCN(Cc3ccccc3)CC2C(=O)N2CCOCC2)c1 (configuration not stated),0,-12,-2,1
CC1=CCC(C(=O)O)C(C(=O)Nc2ccc(-c3nc4ccc(C)cc4s3)cc2)C1 (configuration not stated),0,-12,59*,-3
CCOC(=O)C(C(C)C)N(Cc1ccccc1)S(=O)(=O)c1ccc([N+](=O)[O-])cc1 (configuration not stated),0,17,5,0
Cc1ccc(S(=O)(=O)N2CCCCC2CCNC(=O)C(=O)NCc2ccco2)cc1 (configuration not stated),0,-4,41*,-1
Nc1nc(SCC(=O)Nc2cccc([N+](=O)[O-])c2)sc1C(=O)Nc1nccs1,0,5,32*,-5
O=c1c(-c2ccc(Br)cc2)coc2cc(O)cc(O)c12,1,13,-19,0
CCNC(=O)/C(C#N)=C/c1c(Oc2cc(C)ccc2C(C)C)nc2ccccn2c1=O,0,6,46*,-6
Cc1ncn(-c2ccc(Nc3ncc4cccc(-c5cccnc5)c4n3)cc2)n1,1,15,46*,0
Cc1cc(C(=O)N/N=C/c2cc([N+](=O)[O-])ccc2O)c2ccccc2n1,0,102*,17,0
COCCOC(=O)c1[nH]c2c(c1C)C(=O)CC(c1ccc(Cl)cc1)C2 (configuration not stated),0,-2,-33,3
COc1cc(NC(=O)c2cccc(-c3ccc(C(N)=O)cc3)n2)cc(OC)c1OC,0,-9,35*,-1
COc1ccccc1N=c1scc(-c2ccc(OC)c(OC)c2)n1CCCO,0,11,42*,1
COc1cc(C2C(C#N)=C(N)Oc3c2ccc2ccccc32)cc(Cl)c1O (configuration not stated),0,0,64*,1
CCOC(=O)CSC1=C(C#N)C(c2cccc(Cl)c2)CC(=O)N1 (configuration not stated),0,7,66*,-1
COc1ccc2nc(NC(=O)c3ccco3)sc2c1,0,5,42*,-8
CC(=O)c1cccc(Nc2c(-c3ccc(C)cc3)c(=O)c2=O)c1,0,-17,-1,0
SMILES,FBW7 act,MITF inh,TEAD-YAP inh,GPR151 ag
NCc1nn(CCc2ccccn2)c(=O)c2ccccc12,1,26,59*,0
Cc1cc(/C=C(\C#N)C(=O)OCC(=O)NCc2cccs2)c(C)n1CC(C)C,0,9,49*,-2
Cc1cc(C)cc(CC(C)CC(=O)Nc2cc(C)ccc2C)c1 (configuration not stated),0,5,4,3
COc1ccc(-n2cc(-c3ccc(Cl)cc3)[n+]3c2SCCC3)cc1,0,-1,26,-1
O=[N+]([O-])c1ccc(C(O)Cn2c(-c3ccccc3)csc2=Nc2ccccc2)cc1 (configuration not stated),0,8,-6,1
O=C(c1ccco1)N1CCN(c2ncc(-c3ccccc3CO)n3ccnc23)CC1,6.7*,-4,-1,-4
O=C(c1ccc(SCc2ccccc2F)c([N+](=O)[O-])c1)N1CCCCC1,0,4,5,0
CC(=O)N(/C=C1/Sc2ccccc2C1=O)c1ccc(C)cc1,0,12,59*,-3
CCCCc1ccc(NC(=O)CSc2nc(=O)n(Cc3ccncc3)c3c2CCC3)cc1,1,11,6,-1
Cc1[nH]c2ccc(-c3nnc(SCC(=O)N4CCCCC4C)o3)cc2c1C (configuration not stated),0,-4,51*,0
COc1ccc(-c2csc(NC(=O)c3ccc(C)cc3)c2C(=O)O)cc1,0,4,47*,0
CCC(=O)Nc1ccc(-c2nc3ccccc3s2)cc1,0,20,84*,-8
O=C(O)c1c(CNC2CCCC2)c2ccccc2n1Cc1cccc(Cl)c1,1,8,27,0
CC(=O)c1ccccc1OCC(O)CN1CCCCCC1 (configuration not stated),0,-7,-3,0
COC(=O)c1sccc1NC(=O)c1cccc2c1SCCC2=O,0,6,10,-1
CCCCCNc1sc(Cl)c([N+](=O)[O-])c1[N+](=O)[O-],0,13,65*,-1
COc1cc(NC(=O)c2cccc(-n3cc(N(C)c4nnnn4-c4ccccc4)cn3)c2)ccc1N1CCOCC1,0,1,38*,1
O=C1Nc2ccccc2/C1=C/c1nc2ccccc2c(=O)n1-c1cccc([N+](=O)[O-])c1,0,9,17,1
CCCCCn1c(=O)c2c(nc3n(Cc4ccc(OC)cc4)c(C)c(C)n23)n(C)c1=O,0,2,2,1
COc1cc(Cl)c(C)cc1NC(=O)/C(C#N)=C/c1ccc(NC(C)=O)cc1,0,0,-1,-1
CC(=O)N[C@@H]1c2ccccc2C2(CCN(C)CC2)[C@H]1OCc1ccccc1,0,-9,-4,-1
FC(F)(F)c1cccc(CNc2nc(Nc3cccnc3)nc3c2ncn3-c2ccccc2)c1,0,18,46*,-1
COc1c(OC(C)=O)ccc(/C=N/NC(=O)COc2c(C)cccc2C)c1[N+](=O)[O-],0,7,20,0
CCc1cccc2c(/C=N/NC(=O)c3n[nH]c(=O)c4ccccc34)c[nH]c12,0,8,47*,-1
CCN1CCN(CCOc2ccccc2CO)CC1,-1,39,7,0
SMILES,FBW7 act,MITF inh,TEAD-YAP inh,GPR151 ag
CCCCCN1C=CC(=C2C(=O)c3ccccc3C2=O)C=C1,2,14,95*,-8
O=C(Nc1ncccc1O)c1c(O)c2cccc3c2n(c1=O)CCC3,0,5,-5,-1
Cc1[nH]ncc1-c1ccc2nc(NC(=O)C3COc4ccc(F)cc4C3)sc2c1 (configuration not stated),1,36,57*,0
O=C(Nc1ccc(CN2CCOCC2)cc1)c1ccc(OCc2ccccc2)cc1,0,2,13,0
CN(C)c1c(C(=O)Nc2ccc(Cl)cc2)cc([N+](=O)[O-])cc1[N+](=O)[O-],0,-1,5,3
CC(C)n1cnc2c(NCc3nc4ccccc4[nH]3)nc(Nc3ccc(C(F)(F)F)cc3)nc21,0,-16,56*,0
Cc1cc(C)c2nc(SCC(=O)Nc3cc(C(N)=O)cc(C(N)=O)c3)cc(C)c2c1,0,-12,-11,0
